Results filed as inconclusive are left out. Activity calls are given as the source filed them. Calls come from the whole dose curve; as a rule, active = well fitted curve in either direction with a large enough effect; inconclusive = small, poorly fitted or top-dose-only effect; inactive = no such curve, though single readings can be large or run the other way.
target: Lysosomal alpha-glucosidase (Homo sapiens) (UniProt P10253); assay: Confirmation of Inhibitors and Activators of Human alpha-Glucosidase From Spleen Homogenate; conditions: alpha-glucosidase enzyme activity; series mostly up to 60.5 µM; activity change, both directions: at the top concentration;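 for Potency: fluorescence of 4-methylumbelliferone released from a fluorogenic glucopyranoside substrate at pH 5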; for activity change, both directions: 0% is about no effect
Summary of the method: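 Fluorogenic assay using human spleen homogenate (1 ug) as enzyme source with 1 mM 4-methylumbelliferyl-alpha-D-glucopyranoside, pH 5.0 citrate buffer, 40 min at 37 C. 4-MU read (Ex 365/Em 440) after NaOH/glycine stop; AC50 from Hill fits.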
Potency is the fitted concentration of half-maximal effect.

Activity change, both directions, inactive:
CCc1sc(-c2cc3cc(Cl)ccc3oc2=O)nc1-c1ccccc1 19.5%
Cc1ccc(S(=O)(=O)N2CCOCC2)cc1C -0.759%
CC1(CCc2ccc3c(c2)OCO3)NC(=O)c2ccccc2N1 (stereo unspecified) 4.52% [at 31.5 µM]
Cc1ccc(N=Nc2c(N)nn(-c3ccccc3)c2N)cc1 4.65%
Cc1cccc(S(=O)(=O)c2c(N)n(-c3ccccc3)c3nc4ccccc4nc23)c1 12.7% [at 31.5 µM]
O=C1c2ccccc2NC(c2cccnc2)N1c1ccccc1F (stereo unspecified) 8.66% [at 31.5 µM]
COc1ccc(CCn2c(=S)[nH]c(=O)c3nccnc32)cc1OC 5.16%
C=CCSc1nc(-c2ccc3c(c2)OCO3)cc(C(F)(F)F)c1C#N 40.6%
O=S(=O)(c1cccc(Cl)c1)N1CCOCC1 -1.48%
Cc1cc(C)nc(SCc2cc(=O)c(OC(=O)c3ccco3)co2)n1 -1.64% [at 31.5 µM]
CN1CC=C2C(C#N)=C(N)C(C#N)(C#N)[C@H](c3cccc(Cl)c3)C2C1 (stereo partly specified) 3.84% [at 31.5 µM]
O=S(=O)(c1ccc(Cl)cc1)N1CCN(c2nc(-c3cccs3)nc3ccccc23)CC1 -2.9%
Cc1ccc(CCNC(=O)CNC(=S)N(Cc2ccccc2)Cc2cccnc2)cc1 3%
CCS(=O)(=O)N1Cc2ccccc2CC1C(=O)Nc1ccc(NC(C)=O)cc1 (stereo unspecified) 5.14% [at 31.5 µM]
CCOC(=O)c1cc2c(=O)n3cccc(C)c3nc2n(CCCOC)c1=NC(=O)c1cccnc1 7.03% [at 31.5 µM]
Cn1c(-c2ccco2)nc2cc3ccccc3cc21 7.84% [at 31.5 µM]
COc1ccc(C(=O)N2CCN(c3ccc([N+](=O)[O-])c(NCCc4ccc(OC)c(OC)c4)c3)CC2)cc1 8.22%
O=c1[nH]c2ccccc2nc1/C=C/c1ccc2c(c1)OCO2 3.87%
O=C(Cc1ncc(C(F)(F)F)cc1Cl)NCCc1ccccc1 0.772% [at 31.5 µM]
OC[C@H]1NC[C@@H](O)[C@@H]1O -82.2%
COc1cccc(S(=O)(=O)N2CCOCC2)c1 -0.379%
CCCN1CNc2c(c(=O)[nH]c(=S)n2-c2ccccc2Cl)C1 1.89% [at 31.5 µM]
Cn1c2c(c(=O)n(C)c1=O)CN(CCCN1CCOCC1)CN2 6.03% [at 31.5 µM]
O=C(Nc1ccccc1)C1CCN(S(=O)(=O)c2ccccc2)CC1 0.601%
COc1cccc2cc(-c3nc(-c4ccc(C)cc4)c(C)s3)c(=O)oc12 4.81%
N=c1sccn1CC(=O)Nc1cc(S(=O)(=O)N2CCCC2)ccc1Cl 2.92%
CN(C(=O)N1CCN(S(=O)(=O)c2ccccc2)CC1)c1ccccc1 -16.2%

Potency, active:
CCCN1CNc2c(c(=O)[nH]c(=S)n2CCc2cc(OC)cc(OC)c2)C1 11.2 µM
CC(=O)c1ccc(N2CCN(S(=O)(=O)c3ccc4c(c3)C(Cl)(Cl)C(=O)N4)CC2)cc1 32.6 µM [inhibitor]
O=c1oc2cc(O)ccc2cc1-c1nc2c(s1)CCc1ccccc1-2 31.6 µM
CCCN1CNc2c(c(=O)[nH]c(=O)n2CCc2ccc(OC)c(OC)c2)C1 17.8 µM
COc1cc(C2c3cc4c(cc3C(OC3OC5COC(C)O[C@@H]5C(O)C3O)C3COC(=O)C23)OCO4)cc(OC)c1O (stereo partly specified) 25.1 µM
Cc1cccn2c(=O)c(/C=C(\C#N)C(=O)NC3CCS(=O)(=O)C3)c(N3CCC(C)CC3)nc12 (stereo unspecified) 11.2 µM
CCCN1CNc2c(c(=O)[nH]c(=S)n2CCc2cccs2)C1 35.5 µM
CCCN1CNc2c(c(=O)[nH]c(=S)n2CCc2cccc(C)c2)C1 35.5 µM

Potency, inactive:
COc1ccc(/C=C/c2nnc(NC(=O)CSc3ccc(Cl)cc3)s2)cc1

Source: PubChem BioAssay AID2113 (National Center for Advancing Translational Sciences (NCATS), 2009)
